Results: PubChem BioAssay (NCATS)
Results filed as inconclusive are left out. Unmarked numbers belong to inactive results. Calls of active or inactive are those of the source. Calls come from the whole dose curve; as a rule, active = well fitted inhibition curve with a large enough effect; inconclusive = small, poorly fitted or top-dose-only effect; inactive = flat fitted curve, though single readings scatter.

Test system: Zika virus NS2B-NS3 protease
Assay: Primary screen GU AMC qHTS for Zika virus inhibitors (AID 1347154);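 note: 0% = no-inhibitor control and -100% = no-enzyme control; nearly all actives have a fitted effect of over 70% in size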
Conditions: Zika NS2B-NS3 unlinked protease, AMC fluorogenic substrate; series mostly up to 54.1 µM; activity change, negative = inhibition: at the top concentration
Method in brief: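 Unlinked Zika NS2B hydrophilic domain–NS3 protease complex at 25 nM in 10 mM Tris-HCl pH 8.0, 0.01% Tween 20, with an AMC peptide substrate. Fluorescence change (340/450 nm) over 15 min at room temperature, normalized to controls, fitted to 4-parameter Hill.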

SMILES	activity change, negative = inhibition	Potency
CCN(CC)C(=O)Nc1ccc(OCC(O)CNC(C)(C)C)c(C(C)=O)c1 (stereo not drawn)	-0.622%	
CN(C)CCN(Cc1ccccc1)c1ccccn1	-6.32%	
c1ccc(CN(CC2=NCCN2)c2ccccc2)cc1		inactive
CCOC(CN1CCN(CC(C)C(=O)c2ccccc2)CC1)c1ccccc1 (stereo not drawn)	-3.5% [at 25.8 µM]	
CCOC(=O)[C@H](CCc1ccccc1)N[C@@H](C)C(=O)N1C(=O)N(C)C[C@H]1C(=O)O	-8.49%	
COc1ccc2cc1Oc1ccc(cc1)C[C@H]1c3c(cc4c(c3Oc3cc5c(cc3OC)CCN(C)[C@@H]5C2)OCO4)CCN1C	-4.66%	
Cc1cccc(C)c1NC(=O)CN(CC(=O)O)CC(=O)O	-5.79%	
CS(=O)(=O)c1ccc([C@@H](O)[C@@H](CF)NC(=O)C(Cl)Cl)cc1	1.44%	
Cc1cccc(Nc2cc(Cl)nc(SCC(=O)O)n2)c1C		inactive
O=C(O)c1ccccn1	0.203%	
CN(N=O)C(=O)N[C@@H]1[C@@H](O)[C@H](O)[C@@H](CO)O[C@@H]1O	-3.41%	
OC[C@H]1O[C@@H](O[C@@H]2[C@@H](CO)O[C@](O)(CO)[C@H]2O)[C@H](O)[C@@H](O)[C@H]1O	-2.66%	
CCCCOc1cc(C(=O)OCCN(CC)CC)ccc1N	3.04%	
CN(C)CCCO[C@@H]1[C@H]2OC(C)(C)O[C@H]2O[C@@H]1C(O)CO (stereo partly drawn)	-8.19%	
O=c1[nH]cnc2c1ncn2[C@@H]1O[C@H](CO)[C@@H](O)[C@H]1O	-2.73%	
NC(CSCC(=O)O)C(=O)O (stereo not drawn)	1.85%	
COc1ccc2[nH]c(S(=O)Cc3ncc(C)c(OC)c3C)nc2n1 (stereo not drawn)	-10.9%	
O=C(CCCN1CCN(c2ccccn2)CC1)c1ccc(F)cc1	-3.97%	
